The campaign covered roughly 220,000 compounds. About 570 (0.26%) were called active. Shown is part of a subset that was picked to be rich in actives. Values without a mark were called inactive. No stated cut-off is given here; in the data, active means inhibition above about 29%; inactive means the rest.
target: Sphingosine 1-phosphate receptor 4 (Homo sapiens) (UniProt O95977); test: S1P4 receptor antagonists, primary screen, cell-based (AID 1510); details: S1P4-expressing cells, antagonist mode, reporter read-out; at 4.98 µM; active compounds read high;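 further: 0% = wells stimulated with agonist and 100% = vehicle wells without agonist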
Sequence (O95977 whole entry, looked up): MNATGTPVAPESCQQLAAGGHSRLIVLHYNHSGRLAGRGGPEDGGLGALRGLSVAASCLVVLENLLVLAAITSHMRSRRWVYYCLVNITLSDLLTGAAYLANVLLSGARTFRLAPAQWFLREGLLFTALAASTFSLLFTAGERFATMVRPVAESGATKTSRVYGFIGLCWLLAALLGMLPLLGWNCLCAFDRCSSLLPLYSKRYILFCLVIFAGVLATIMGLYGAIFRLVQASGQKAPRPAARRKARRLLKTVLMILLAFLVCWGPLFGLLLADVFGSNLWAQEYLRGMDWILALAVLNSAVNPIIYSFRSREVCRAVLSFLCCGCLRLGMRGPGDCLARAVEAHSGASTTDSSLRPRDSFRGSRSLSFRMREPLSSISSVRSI

Row | Structure (SMILES) | inhibition
1 | COP(=O)(NS(=O)(=O)c1ccccc1)OC | -0.89%
2 | O=C(COC(=O)Cc1ccccc1)Nc1ccc(F)cc1 | -14%
3 | Cc1ccc(-c2nn(CCC#N)cc2C(=O)O)cc1C | -15.8%
4 | CN1CCN(Cc2ccc(OC(F)(F)F)cc2)CC1 | -5.02%
5 | CN(C)CC1Oc2ccccc2OC1(O)c1ccccc1 (stereo not given) | 66% (active)

From PubChem BioAssay AID1510 (The Scripps Research Institute Molecular Screening Center, 2009)
